HEK293 cAMP cs = qHTS Assay for Agonists of the Thyroid Stimulating Hormone Receptor: Activators of Intracellular cAMP Concentrations in Parental HEK 293 | parental HEK293 CNG cAMP sensor, membrane potential fluorescence | Potency, µM (titrated, usually from 57.1 µM), without a hit: top-dose activation, most hits filed as activators | 73,000 compounds, 2.5% hits; active = well fitted activation curve with a large enough effect; inconclusive = small, poorly fitted or top-dose-only effect; inactive = no such curve, though single readings can be large or run the other way; note: % of control where 0% means no effect; nearly all actives have a fitted effect of over 55% in size
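Parental HEK 293 cells stably expressing a modified CNG channel (no TSHR) report cAMP rise as membrane depolarization. Membrane potential dye with 100 uM RO 20-1724 was loaded for 60 min at room temperature, then compound added for 30 min; fluorescence read at 590 nm.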
Hsp90 Hop PPI = qHTS Assay for Disrupters of an Hsp90 Co-Chaperone Interaction; 71,000 compounds, 0.44% hits; AlphaScreen TPR2A-His6 binding biotin-Hsp90 C-terminal peptide; Potency, µM (highest dose often 57 µM), without a hit: at the highest dose activity change, negative = inhibition; AID 595, 2007; active = well fitted curve in either direction with a large enough effect; inconclusive = small, poorly fitted or top-dose-only effect, or another doubt; note: % is set by controls: 0 for no effect and ±100 for the full control effect
TSHR ag = qHTS Assay for Agonists of the Thyroid Stimulating Hormone Receptor; HEK293-CNG-TSHR cells (CNG channel as cAMP sensor), membrane potential dye, cAMP; Potency, µM (highest dose often 57.1 µM), for inactives: at the highest dose activation, usual class: activators; 73,000 compounds, 0.48% hits; AID 926, 2007; active = well fitted activation curve with a large enough effect in the main read-out, with a control signal flat, not every such curve was filed as active; inconclusive = small, poorly fitted or top-dose-only effect, or a change in a side signal; inactive = no such curve, though single readings can be large or run the other way; % of control where 0% means no effect;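 note: the control signal comes from parental cells without the receptor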
Target sequence (P16473 whole entry, looked up): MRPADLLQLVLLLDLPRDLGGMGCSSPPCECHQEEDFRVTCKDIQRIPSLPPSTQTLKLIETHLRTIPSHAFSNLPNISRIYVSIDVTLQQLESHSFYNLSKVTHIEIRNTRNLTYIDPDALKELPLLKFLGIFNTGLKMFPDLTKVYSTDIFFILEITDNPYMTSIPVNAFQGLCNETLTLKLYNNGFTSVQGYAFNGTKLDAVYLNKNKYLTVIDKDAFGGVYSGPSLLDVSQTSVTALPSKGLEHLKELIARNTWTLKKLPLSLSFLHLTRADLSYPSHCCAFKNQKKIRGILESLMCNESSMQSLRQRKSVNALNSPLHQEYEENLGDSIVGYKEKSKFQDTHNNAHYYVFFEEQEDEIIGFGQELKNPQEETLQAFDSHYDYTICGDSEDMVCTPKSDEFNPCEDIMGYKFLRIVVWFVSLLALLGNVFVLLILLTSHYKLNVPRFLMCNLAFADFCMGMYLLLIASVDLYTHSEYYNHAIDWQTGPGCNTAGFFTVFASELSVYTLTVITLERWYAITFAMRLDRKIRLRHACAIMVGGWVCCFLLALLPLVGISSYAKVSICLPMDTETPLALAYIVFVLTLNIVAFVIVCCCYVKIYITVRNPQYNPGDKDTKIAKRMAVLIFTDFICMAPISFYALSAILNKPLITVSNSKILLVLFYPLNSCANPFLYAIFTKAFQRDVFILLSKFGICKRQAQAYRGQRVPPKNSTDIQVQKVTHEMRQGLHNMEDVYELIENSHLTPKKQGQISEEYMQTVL
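HEK 293 cells stably expressing TSHR and a modified CNG channel, with CNG-only parental cells as counterscreen, were preloaded 60 min at room temperature with membrane potential dye containing 100 uM RO 20-1724. Compound exposure was 30 min, and depolarization was read as fluorescence at 590 nm.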
CRE Fsk mod = Cell signaling CRE-BLA (Fsk stim); CHO CRE-bla reporter (cAMP response element driving beta-lactamase), forskolin EC10, beta-lactamase ratio; Potency, µM (series often up to 38.2 µM), for inactives: at the top dose activity change, negative = inhibition, hits mostly activators; 71,000 compounds, 2.5% hits; active = well fitted activation curve with a large enough effect in the signal ratio, with a control signal flat, not every such curve was filed as active; inconclusive = small, poorly fitted or top-dose-only effect, or effect the other way, or a change in a side signal; the % refers to the signal ratio; note: % of control where 0% means no effect
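CRE-bla CHO cells stimulated with EC10 NKH 477 (water-soluble forskolin) and compound titrations, 3 h at 37C; beta-lactamase read with CCF4 after 2 h at room temperature. Activity from 460/530 nm emission ratio, AC50 values for positive or negative modulation.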
IkB sig inh = IkB Signaling; ABC-DLBCL IkBa-CBG/CBR dual luciferase ratio, 4 h; response scale: scaled: untreated 0%, proteasome inhibitor 100%; Potency, µM (top dose mostly 57.1 µM), for the others: at the highest dose IkBa stabilization activation; 110,000 compounds, 0.04% hits; active = well fitted curve in the direction sought with a large enough effect in the signal ratio, not every such curve was filed as active; inconclusive = small, poorly fitted or top-dose-only effect, or a change in a side signal; the % refers to the signal ratio;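 note: the direction sought is a rising ratio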
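Curves were fitted separately to fusion (green), unfused (red) and ratio luminescence, then classed by r2, magnitude and activity. Cells: OCI-Ly3, 4 h compound plus doxycycline at 37C; 10 uM MG-132 defined full response.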
* hit, by the source's call; ? = inconclusive; . = no result given; ! = not active in a repeat; [ ] = remark or other dose. In the library only some 3.5% were active in any assay of this set; here they are far more common. Potency is the fitted concentration of half-maximal effect.

SMILES	HEK293 cAMP cs	Hsp90 Hop PPI	TSHR ag	CRE Fsk mod	IkB sig inh
Cc1ccc(C)c(NC(=O)c2ccc3c(c2)N(Cc2ccc(F)cc2)C(=O)CS3=O)c1 (stereo not drawn)	31.6µM*	-1.3%	?	-1.2%	0.9%
CC(=O)c1sc(NC(=O)C=C(C)C)nc1C	1.5%	-3.1%	-5.0%	7.5%	0.9%
CC(C)(C)C1CCC2(CC1)CCN(CCCN1CCOCC1)CC2	14.8%[11.4 µM]	3.9%[11 µM]	15.3%[11.4 µM]	-4.7%[7.6 µM]	0.3%[11.4 µM]
CCn1c(=S)sc2c(=O)n(-c3ccccc3)c(SC)nc21	25.1µM*	-9.6%	?	?	?
Cc1nn(Cc2ccc(Cl)c(Cl)c2)c(C)c1NC(=O)c1cc(-c2ccc3c(c2)OCO3)on1	8.0%	-7.3%	2.5%	10µM*	?
c1ccc2c(c1)CCCN2Cc1nnnn1CC1CCCO1 (stereo not drawn)	?	0.7%	?	?	-1.7%
Cc1ccccc1-n1c(=O)cc(N2CCN(Cc3ccccc3)CC2)[nH]c1=O	15.6%	1.5%	13.5%	15.8µM*	-0.2%
CN(Cc1ccco1)c1ncncc1-c1ccccc1C(F)(F)F	?	-6.3%	?	2.6%	2.3%[11.4 µM]
COCCn1c(=O)cnc2cnc(Nc3cccc(OC)c3)nc21	13.7%	-2.0%	.	?	?
COC(=O)[C@@]1(Cc2ccccc2)[C@H]2c3cc(C(=O)N(C)C)n(CCF)c3C[C@H]2CN1C(=O)c1ccccc1	25.1µM*	-3.2%	?	-13.4%	.
CNc1ncnc(Sc2nc(N)nc3nc[nH]c23)c1[N+](=O)[O-]	-2.1%[11.4 µM]	-1.6%[11 µM]	8.2%[11.4 µM]	-14.6%[7.6 µM]	5.3%[11.4 µM]
Cn1c(=O)c2c(-c3ccccc3)n3c4ccccc4ncc3c2n(C)c1=O	13.3%	-1.6%	14.3%	3.98µM*	-1.3%
Cc1ccc(Cn2c(SCC(C)C)nc3c2c(=O)n(C)c(=O)n3C)cc1	25.1µM*	1.5%	?	7.9%	?
CC1CCC(C(=O)O)NC1c1ccc(-c2ccco2)cc1 (stereo not drawn)	5.2%[11.4 µM]	.	8.1%[11.4 µM]	.	.
COc1cccc(Cn2c(=O)c(C)nc3cnc(Oc4cccc(Cl)c4)nc32)c1	?	6.4%	?	?	6.1%[11.4 µM]
O=S(=O)(c1ccccc1)N1CCC2(CCN(c3ccncc3)CC2)CC1	-23.3%	-5.8%	-1.5%	27.9%	-0.2%[11.4 µM]
COc1cc(C2NC(=O)NC(c3ccccc3)=C2C(C)=O)ccc1OCC(=O)O (stereo not drawn)	31.6µM*	18.2%	?	12.6µM*	?
COc1cc(NC(=O)NCCc2c(C)nn(C)c2C)cc(OC)c1OC	.	.	.	.	0.6%
CCCC[C@H]1C[C@@H]1[C@@H]1N(C(C)=O)[C@H](c2cccc(OC)c2)CC12CC2	20µM*	0.1%	?	?	.
N#CCSc1nc2c(sc(=S)n2Cc2ccco2)c(=O)n1-c1ccc(F)cc1	?	-11.4%	?	?	8.3%
C=CCn1c(N2CCCCCC2)nc2c1c(=O)[nH]c(=O)n2C	-7.5%	-1.9%	3.2%	?	-0.1%
CCc1cnc2c(c1SCc1ccccc1C)c(=O)n(C)c(=O)n2C	.	.	.	.	1.6%
Cc1cc(NC(c2cccnc2)c2ccc3cccnc3c2O)no1 (stereo not drawn)	7.1%	3.98µM*	-2.0%	?	1.9%
COCCn1c(=O)c(-c2ccccc2)nc2cnc(OC)nc21	25.1%	-2.4%	-5.9%	12.6µM*	1.4%[11.4 µM]
CCOC(=O)c1cnc(-n2nc(C)cc2C)nc1Nc1ccc(N(C)C)cc1	-8.1%	-24.8%	-14.3%	0.631µM*	-2.3%
SMILES	HEK293 cAMP cs	Hsp90 Hop PPI	TSHR ag	CRE Fsk mod	IkB sig inh
N#Cc1ccc(CN2CCC3(CC2)CCN(C(=O)c2cc(C(F)(F)F)cc(C(F)(F)F)c2)CC3)cc1	5.1%	-7.4%	8.1%	-9.4%	12.7%[11.4 µM]
COc1ccc(-n2c(=O)c(-c3ccccc3)nc3cnc(N4CCOCC4)nc32)cc1	6.6%	5.6%	1.6%	3.16µM*	-1.1%[11.4 µM]
COc1cc(NS(C)(=O)=O)ccc1Nc1c2ccccc2nc2ccccc12	?	-5.8%	?	15.8µM*	-15.3%
CC(=O)Nc1cc(CN2CCCCC2)c(O)c2ncccc12	20.9%[11.4 µM]	3.98µM*	-1.7%[11.4 µM]	0.8%[7.6 µM]	0.8%[11.4 µM]
COc1cccc(-c2nc(NC3CC3)c3ccccc3n2)c1	6.0%	?	.	-2.5%	-0.7%[11.4 µM]
COC(=O)[C@@]1(Cc2ccc(F)cc2)[C@H]2c3cc(C(=O)N4CCCC4)n(Cc4ccc(C)o4)c3C[C@H]2CN1C(=O)c1ccccc1	31.6µM*	-21.9%	?	-8.8%	.
Cc1ccc(S(=O)(=O)c2cc3c(=O)n4ccccc4nc3n(Cc3ccco3)c2=N)cc1C	-3.1%	-4.9%	-0.2%	?	?
CC(=O)N1c2ccccc2C(=O)OC1c1cccnc1 (stereo not drawn)	4.5%	1.4%	-0.1%	0.631µM*	-0.3%
Cc1cc2oc(=O)cc(CN3CCC(C)CC3)c2cc1Cl	25.1µM*	2.8%	?	-7.4%	-0.4%
O=C1CC(N2CCN(c3ccccc3Cl)CC2)C(=O)N1c1ccccc1 (stereo not drawn)	-0.1%	-1.1%	-3.1%	-13.5%	3.6%
C[C@@H](C(=O)Nc1ccc2ccccc2c1)[C@@H]1C[C@@]1(C)[C@@H](NS(=O)(=O)c1ccc(-c2ccccc2)cc1)c1ccccc1	25.4%	-7.6%	5.9%	-8.2%	.
C/C=C\C(=O)N(CC)c1ccccc1C	3.9%[25.6 µM]	?	4.9%[25.6 µM]	1.4%[17.1 µM]	0.1%[25.6 µM]
C/C(CCN1CCCc2nc(C)c(C)cc21)=N\O[C@@H](C)c1cn([C@H](CO)Cc2ccccc2)nn1	1.1%[11.4 µM]	.	7.8%[11.4 µM]	.	.
NCCCNCCCCNCCCN	-1.2%	-1.7%	0.9%	7.0%	0.3%
O=C(COc1ccccc1)Nc1ccccc1N1CCN(c2ccc(F)cc2)CC1	7.94µM*	-1.3%	?	12.2%	1.7%
Cc1nn2c(=O)cc(COC(=O)c3ccc(NC(=O)C4CCCCC4)cc3)nc2s1	.	.	.	.	-0.5%
Nc1nonc1-c1nc2ccccc2n1Cc1cccc(Cl)c1	.	.	.	.	1.0%
CC(C)C(=O)Nc1ccccc1N1CCN(C(=O)c2ccccc2)CC1	-3.5%	-7.6%	1.7%	19.3%	2.8%
OCCn1c(CSc2nnc(-c3ccco3)n2-c2ccccc2)nc2ccc(Cl)cc21	25.9%	-2.5%	8.1%	0.2µM*	?
Cc1ccc(C)c(NC(=O)NCc2ccc(Cl)cc2)c1	11.9%[11.4 µM]	-0.3%[11 µM]	0.2%[11.4 µM]	-0.4%[7.6 µM]	0.1%[11.4 µM]
COc1cc(NS(=O)(=O)c2ccc(C)cc2)c2ncccc2c1	?	-29.3%	?	?	1.26µM*
Cc1cc(NC(=O)c2ccco2)cc(-c2nc3cc(Cl)ccc3o2)c1O	.	.	.	.	-3.8%
CCN(CC)C(=O)c1sc2nc(-c3ccc(OC)cc3)cn2c1C	15.8µM*	-1.1%	?	11.1%	4.2%
